# Screening data deposited in PubChem by several laboratories.
# Rows were chosen to be rich in hits. Some 2.7% of all compounds tested hit in one or more screens of this group.
# CF NFkB inh: cystic fibrosis NF-kB activation inhibition; inhibition, % at 5 µM; actives 0.86% (n = 360,000); KKLEB NF-kB-GFP reporter, PAF-induced, GFP fluorescence overnight;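 active = at least 50% inhibition at 5 µM, scaled per plate between neutral and stimulator controls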;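 note: PAF is a Pseudomonas aeruginosa culture filtrate used as stimulus; plate controls were PAF-stimulated DMSO wells for no effect and unstimulated DMSO wells for full effect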
# Shn3 inh set2: Schnurri-3 reporter inhibition in Clone20 osteoblasts; Clone20 osteoblast Shn3 3'UTR firefly luciferase, 24 h; inhibition, % at 12.5 µM; actives 0.52% (n = 360,000); AID 588674;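 active = mean inhibition of at least 75% with every replicate also reaching 75%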;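 note: 0% = median of neutral control wells and 100% = pilot-screen positive control compound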
# KKLEB cytotox: reduces viability of KKLEB cystic fibrosis airway cells | actives 0.36% (n = 360,000) | KKLEB CF airway cells viability, ATPlite luminescence, overnight; hits give low values; cells stimulated with P. aeruginosa culture filtrate | activity change (cytotoxicity), % at 5 µM;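 active = corrected activity change at or below -50% at 5 µM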
# Peg3 prom inh: Peg3 promoter activity inhibition; inhibition, % at 20 µM; actives 1.7% (n = 360,000); AID 588405; HeLa PEG-Prom luciferase reporter, luminescence, overnight;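 active = inhibition of at least 50% at 20 µM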
# MITF TRPM1 inh: reduces MITF-dependent TRPM1 promoter luciferase signal. actives 0.83% (n = 330,000). SK-MEL-5 TRPM1 promoter luciferase, 24 h. AID 488899. inhibition, % at 12.5 µM;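 active = mean inhibition across replicates of 60% or more, whatever share of single replicates reaches that level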
# HIF-2a inh: inhibitors of HIF-2a; inhibition, % at 18.8 µM; actives 0.72% (n = 360,000); 786-0 RCC cells HIF-2a reporter, luciferase luminescence, overnight; AID 624352;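 active = inhibition of the luminescence signal of 40% or more relative to plate controls, in a single-dose primary screen at 18.75 µM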
# CF NFkB inh conf: CF NF-kB inhibition confirmation, single concentration; shares compounds with CF NFkB inh; KKLEB CF airway cells, PAF-induced NF-kB-GFP fluorescence, overnight; inhibition, % at 5 µM; actives 64% (n = 1,300); in the data active = inhibition above about 40%;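 note: stimulus PAF is a Pseudomonas aeruginosa filtrate and not platelet activating factor; plate controls were DMSO wells with stimulus for no effect and unstimulated DMSO wells for full effect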
# Mdm2-MdmX confirm: Mdm2/MdmX (human) interaction inhibition, confirmed; shares compounds with HIF-2a inh; SaOS-2 split-luciferase Mdm2/MdmX complementation, luminescence; inhibition, % at 8 µM; actives 99% (n = 740); AID 504601;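 active = mean inhibition of the luminescence signal across two replicates at or above 26 percent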
# Target sequence (O15151 whole entry, looked up): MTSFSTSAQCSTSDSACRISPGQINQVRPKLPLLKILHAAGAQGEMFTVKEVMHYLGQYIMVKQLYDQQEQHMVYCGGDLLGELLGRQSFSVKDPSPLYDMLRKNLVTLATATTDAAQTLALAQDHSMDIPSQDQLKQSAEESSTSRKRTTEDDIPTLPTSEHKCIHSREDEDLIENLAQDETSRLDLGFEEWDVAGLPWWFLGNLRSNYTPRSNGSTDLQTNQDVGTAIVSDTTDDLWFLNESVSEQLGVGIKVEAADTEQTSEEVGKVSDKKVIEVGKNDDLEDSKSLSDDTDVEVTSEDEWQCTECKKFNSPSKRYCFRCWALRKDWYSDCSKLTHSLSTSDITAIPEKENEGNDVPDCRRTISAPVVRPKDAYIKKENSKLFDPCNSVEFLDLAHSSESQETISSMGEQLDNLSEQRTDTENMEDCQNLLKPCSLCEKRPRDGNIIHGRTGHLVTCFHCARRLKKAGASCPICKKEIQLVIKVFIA
# Target sequence (Q00987 whole entry, looked up): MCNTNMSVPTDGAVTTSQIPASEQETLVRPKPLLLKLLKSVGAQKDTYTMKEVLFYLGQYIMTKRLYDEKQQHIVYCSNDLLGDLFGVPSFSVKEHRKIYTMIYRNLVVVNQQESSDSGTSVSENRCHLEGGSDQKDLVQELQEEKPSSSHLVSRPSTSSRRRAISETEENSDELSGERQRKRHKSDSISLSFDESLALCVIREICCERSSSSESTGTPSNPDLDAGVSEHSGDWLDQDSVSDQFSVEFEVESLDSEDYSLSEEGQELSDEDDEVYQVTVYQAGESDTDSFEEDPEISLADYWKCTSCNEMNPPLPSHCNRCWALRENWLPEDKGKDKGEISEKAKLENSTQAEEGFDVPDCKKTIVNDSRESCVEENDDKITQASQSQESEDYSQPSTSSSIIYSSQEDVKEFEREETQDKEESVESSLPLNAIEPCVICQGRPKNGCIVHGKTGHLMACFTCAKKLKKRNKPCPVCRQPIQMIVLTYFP
# HIF-2a inh conf: HIF-2a inhibition, single concentration confirmation; shares compounds with HIF-2a inh; 786-0 RCC cells, HIF-2a luciferase reporter luminescence, overnight; inhibition, % at 18.8 µM; actives 56% (n = 1,800); AID 651580;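 active = mean inhibition across four replicates of at least 40 percent at the single tested concentration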
# HIF-1a cs: inhibits HIF-1a reporter, a counter-screen for HIF-2a inhibitors; actives 72% (n = 1,800); inhibition, % at 18.8 µM; AID 651589; shares compounds with HIF-2a inh; MiaPaCa-2 HIF-1a luciferase reporter, desferoxamine, overnight;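 active = mean inhibition of the reporter signal across four replicates at the single tested dose of 50% or more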
# * hit, by the source's call; i = inactive; nt = no result given.
SMILES,CF NFkB inh,Shn3 inh set2,KKLEB cytotox,Peg3 prom inh,MITF TRPM1 inh,HIF-2a inh,CF NFkB inh conf,HIF-2a inh conf,HIF-1a cs,others
C=CCNC(=O)/C(C#N)=C/c1ccc(OS(=O)(=O)c2ccc(C)cc2)c(OC)c1,75*,12,-18,8,-13,59*,-39,46*,97*,
CC(C)C(=O)N1CCN(c2ccc(NC(=O)c3ccc([N+](=O)[O-])o3)cc2Cl)CC1,69*,96*,-12,109*,85*,91*,24,80*,99*,
CCCCNC(=O)C1C(c2ccc(C(F)(F)F)cc2)=Nc2ccccc2N1C(=O)C1CCN(C(C)=O)CC1 (stereo unspecified),nt,nt,nt,nt,nt,-1,nt,nt,nt,
Cn1cncc1C#Cc1c(C=O)n(C)c2ccccc12,-32,-14,5,16,-6,12,nt,nt,nt,
COC(=O)c1ccc(N2C(c3ccsc3)=Cc3cc4c(cc3C2CC(=O)c2ccco2)OCO4)cc1 (stereo unspecified),nt,nt,nt,nt,nt,-2,nt,nt,nt,
O=C(C=Cc1ccccc1)CC(c1ccccc1)N1CCOCC1 (stereo unspecified),94*,24,-36,108*,76*,70*,i,-26,102*,
CC(=O)NC(c1ccc(F)cc1)c1cccnc1 (stereo unspecified),-12,10,15,-6,2,19,nt,nt,nt,
C#CCN(C[C@@H]1[C@@H](OC(=O)NC2CCCC2)[C@@H](OC(=O)NC2CCCC2)Cn2c(=O)ccc(=O)n21)S(=O)(=O)c1ccc(C)cc1,64*,94*,-24,96*,nt,97*,12,99*,108*,
CNc1nc(NCc2ccccc2)c2ccccc2n1,-22,35,-1,-1,14,9,nt,nt,nt,
COc1cc(CNC(C)c2ccccc2)cc(Br)c1OCc1ccccc1 (stereo unspecified),4,38,-6,25,3,22,nt,nt,nt,
CC(=O)NC(C)(c1ccccc1)c1nc(-c2ccc(F)c(Cl)c2)cs1 (stereo unspecified),15,14,-17,18,nt,18,nt,nt,nt,
O=c1c(Cl)c(Cl)cnn1Cc1nnc(-c2ccccc2Br)o1,84*,78,-25,106*,95*,96*,45*,73*,106*,Mdm2-MdmX confirm=101*
O=C(Nc1c(Cl)ccc2nsnc12)c1ccc([N+](=O)[O-])o1,87*,76,-20,90*,89*,60*,-6,28,100*,
Oc1c(C(c2ccccc2)N2CCOCC2)ccc2ccccc12 (stereo unspecified),79*,11,-44,56*,16,10,-13,nt,nt,
CCc1c(-c2ccc(OC)cc2)ncn1Cc1cccc(-c2ccccc2)c1,nt,nt,nt,nt,nt,-11,nt,nt,nt,
COc1cc(Cc2cc(OC)c(O)c(OC)c2)cc(OC)c1O,14,2,-2,-3,nt,6,nt,nt,nt,
Cc1ccc(Sc2c(C=O)c3ccccc3n2C)cc1,65*,8,-19,45,-10,16,93*,nt,nt,Mdm2-MdmX confirm=91*
O=C(Cn1cc(/C=C\[N+](=O)[O-])c2ccccc21)Nc1ccccc1,54*,95*,-7,92*,91*,96*,-49,25,106*,
COc1ccc2cc3c(N)nn(C(=O)c4ccc(Cl)c([N+](=O)[O-])c4)c3nc2c1,65*,10,-7,-1,-1,1,39,nt,nt,Mdm2-MdmX confirm=96*
Cc1ccc(S(=O)(=O)N2C[C@H]3C(=O)C[C@@H](c4ccc(Cl)cc4)N(S(=O)(=O)c4ccc(C)cc4)[C@H]3C[C@H]2c2ccc(Cl)cc2)cc1,17,5,-3,-5,nt,3,nt,nt,nt,
CC(=O)Oc1ccccc1C(=O)C=Cc1cccc([N+](=O)[O-])c1,80*,56,-41,99*,93*,89*,-60,94*,103*,
COc1ccc(C(CCNCc2ccccc2)c2ccc(F)cc2)cc1 (stereo unspecified),-4,18,-8,37,10,1,nt,nt,nt,
COc1cccc2sc(N(CCN(C)C)C(=O)/C=C/c3cccs3)nc12,36,-2,-20,13,47,23,nt,nt,nt,
CC(C)[C@H](NC(=O)OC(C)(C)C)c1nnc(S(=O)(=O)Cc2c(F)cccc2Cl)o1,83*,95*,-2,104*,99*,40*,43*,34,8,
CC(C)c1nc2n[nH]c(N)c2c2c1CCCC2,50*,-4,-8,-7,-1,16,32,nt,nt,
SMILES,CF NFkB inh,Shn3 inh set2,KKLEB cytotox,Peg3 prom inh,MITF TRPM1 inh,HIF-2a inh,CF NFkB inh conf,HIF-2a inh conf,HIF-1a cs,others
Cc1ccccc1N=C(c1ccccc1)C1C(=O)c2ccccc2C1=O,3,8,-6,2,nt,-28,nt,nt,nt,
Oc1ccccc1N1CCN(c2ncnc3scc(-c4ccc(F)cc4)c23)CC1,34,18,9,49,7,23,nt,nt,nt,
O=C1NC[C@H](Cc2ccccc2)N(C[C@H]2CCCN2C[C@H](Cc2ccccc2)N2C[C@H](Cc3ccccc3)N(CC3CCCCCC3)C(=O)C2=O)C1=O,56*,6,-24,54*,2,80*,20,2,105*,
O=C(NCc1ccco1)c1nc2c(nnn2Cc2ccccc2Cl)c(=O)[nH]1,90*,11,-49,94*,72*,45*,100*,57*,106*,
COc1ccc(C(=O)/C(C#N)=N/Nc2ccccc2[N+](=O)[O-])cc1,36,6,-21,-3,11,-135,nt,nt,nt,
C=C(C)[C@@H]1C2=CC(C(=O)OC)=C(C[C@H](C(=C)C)[C@H]3O[C@H]3C3=C[C@H]1OC3=O)O2,69*,98*,-37,103*,nt,88*,-15,89*,106*,
COc1ccc2cc3c(N)nn(C(=O)c4ccccc4[N+](=O)[O-])c3nc2c1,71*,13,-28,4,12,32,93*,nt,nt,Mdm2-MdmX confirm=93*
